This is part of a sample that, as a whole, favours compounds with a hit. Of some 83,000 tested, about 20% had one in any assay.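 Results are percent growth after 48 hours of single-concentration exposure. 100 means growth as in untreated cells, lower positive values show inhibition; negative values down to -100 show cell death.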 Unmarked numbers belong to inactive results. Calls of active or inactive are those of the source. The calls were made as follows: active = growth percent below 10; inactive = the rest.

The test system of the first test is NCI-H460 lung. As to the kind of experiment: NCI-60 one-dose screen, 48 h (100 = growth as untreated, 0 = no growth, -100 = all killed). Particulars: 10 µM.
For `COc1ccc(-n2nnc3c(sc4ccccc43)c2=O)cc1`, the growth was -18.2% (active).

Regarding `COc1ccc(Cn2cc3c(c2-c2cc(OC)c(OC)c(OC)c2)CCc2cnoc2-3)cc1[N+](=O)[O-]`, the growth is 7.93% (active).

As to `Nc1ncc(-c2ccc(C(F)(F)F)cc2)c(NC2CCCCCC2)n1`, the growth is 44.9%.

As to `CC(C)(C)CC(C)(C)c1ccc(O)c(Cc2ccc(Cl)cc2Cl)c1`, the growth is -68.1% (active).

For `CC(=O)Nc1ccc2c(c1)C(N1CC3CCC(CC3)C1)c1ccccc1-2` (stereo unspecified), the growth is 64.3%.

On to `COc1cccc2c1C(=O)c1c(O)c3c(c(O)c1C2=O)C[C@@](O)(C(=O)COC(=O)c1cccnc1)C[C@@H]3OC1CC(N)C(O)C(C)O1` (stereo partly specified), for which the growth is 4.13% (active).

Consider `O=C(CCl)N1c2ccccc2Sc2ccc3ccccc3c21`, for which the growth is -35.4% (active).

As to `CCOc1nc(-c2ccccc2)cc2c(O)c(C(=O)NC(C)C)[nH]c(=O)c12`, the growth was 105%.

Take `CN1/C(=C\C(I)C(I)C2=[N+](C)c3ccccc3C2(C)C)C(C)(C)c2ccccc21` (stereo unspecified): the growth is 4.27% (active).

As to `COc1ccc(-c2csc(NC(=O)CO[N+](=O)[O-])n2)cc1`, the growth was 94.1%.

Take `CCCCc1ccc(NC(=O)N(CCCl)N=O)cc1`: the growth is 102%.

As to `CCCCOCCOCCOCc1cc2c(cc1Br)OCO2`, the growth is 111%.

Consider `Nc1nc2c(ncn2C2OC3COP(=O)(O)OC4C(COP(=O)(O)OC2C3O)OC(n2cnc3c(N)ncnc32)C4O)c(=O)[nH]1` (stereo unspecified), for which the growth is 108%.

Regarding `O=[N+]([O-])c1ccc(-c2nc(-c3ccccc3)c(-c3ccccc3)n2-c2ccccc2)cc1`, the growth is 36.4%.

As to `O=C1CC[C@@H](C(=O)N[C@H]2CSSC[C@@H](C(=O)N/C=C/c3ccc(O)cc3)NC(=O)[C@H](Cc3ccccc3)NC(=O)[C@@H]3CCCN3C(=O)[C@@H]3CCCN3C2=O)N1`, the growth was 102%.

As to `CCCCCc1cc[n+](CC(=O)c2ccc(Cl)cc2)cc1`, the growth was 98.5%.

With `CC(C)CCN(CCCNc1c2c(nc3cc(Cl)ccc13)CCCC2)CCC(C)C`, the growth was 55.7%.

Consider `FC(F)(F)c1ccc(-c2ncc(-c3ccc(C(F)(F)F)cc3)c(NCc3cc(C(F)(F)F)cc(C(F)(F)F)c3)n2)cc1`, for which the growth was 38.5%.

Regarding `CC(=O)CS(C)(=O)=O`, the growth was 114%.

As to `COc1ccc(-c2csc(-c3cc(Cl)cc(Cl)c3Cl)n2)cc1`, the growth was 97.9%.

Turning to `Cc1nnc2c3nnc(-c4ccc(Cl)cc4)n3c3ccccc3n12`, the growth was 103%.

For `O=C(C=P(c1ccccc1)(c1ccccc1)c1ccccc1)c1ccc(Br)cc1`, the growth was 93%.

`COc1cc(C2=Nc3c/c(=C\c4c(O)[nH]c5ccc(Cl)cc45)ccc3=N2)cc(OC)c1OC`: the growth was 8.64% (active).

On to `NC(=O)c1ccc(Br)o1`, for which the growth was 109%.

Turning to `C(=C\c1nc2ccccc2s1)/c1ccc(N2CCOCC2)s1`, the growth was 80.7%.

Consider `COc1ccc(-c2nnc(N3CCN(C(=O)CN4CCN(c5ccc(Cl)cc5)CC4)CC3)nc2-c2ccc(OC)cc2)cc1`, for which the growth was 46.8%.

On to `Cc1ccc(C2C=C(c3ccc(Cl)cc3)N=C3SC=CN32)c(Br)c1` (stereo unspecified), for which the growth is 84.4%.

Consider `N#CCC1CCCC1`, for which the growth was 105%.

In the case of `FC(F)(F)c1ccc(-c2cnc(Cl)nc2NC2CCCCCC2)cc1`, the growth is 25.8%.

For the compound `Oc1ccccc1-c1nnc(Cn2c(Cc3cccc4ccccc34)nc3ccccc32)o1`, the growth was 108%.

As to `CCOC(=O)c1cc2c(n1Cc1cc(OC)cc(OC)c1)-c1oncc1CC2`, the growth was 9.46% (active).

As for `COc1ccc(-c2nnc(SC/C(=N\O)c3ccccc3)o2)cc1`, the growth was 98.8%.

Regarding `CCOCC[P+](c1ccccc1)(c1ccccc1)c1ccccc1`, the growth is 58.7%.

For `CCN(CC)CC(O)CNc1ccnc2cc(Cl)c(Cl)cc12` (stereo unspecified), the growth is 100%.

Take `COc1cccc(C(=O)NNc2nc(N3CCN(C4CCCCC4)CC3)nc(N3CCN(C(c4ccccc4)c4ccccc4)CC3)n2)c1`: the growth was 46.1%.

As to `COc1ccc(CCc2nc3cc(-c4c(C)noc4C)ccc3n2CCN2CCOCC2)cc1`, the growth was 30.4%.

Take `Nc1ccc(C2=CC(c3ccc(Cl)cc3)N3C=CSC3=N2)cc1` (stereo unspecified): the growth is -6.81% (active).

Regarding `CN(C)Cc1cccs1`, the growth was 108%.

Another test deals with HOP-92 NSCLC. The test is described as above. Particulars: 10 µM.
As to `COc1ccc(-n2nnc3c(sc4ccccc43)c2=O)cc1`, the growth is -4.08% (active).

As for `COc1ccc(Cn2cc3c(c2-c2cc(OC)c(OC)c(OC)c2)CCc2cnoc2-3)cc1[N+](=O)[O-]`, the growth is 64%.

Take `Nc1ncc(-c2ccc(C(F)(F)F)cc2)c(NC2CCCCCC2)n1`: the growth is -12.1% (active).

For the compound `CC(C)(C)CC(C)(C)c1ccc(O)c(Cc2ccc(Cl)cc2Cl)c1`, the growth is -90.6% (active).

Turning to `CC(=O)Nc1ccc2c(c1)C(N1CC3CCC(CC3)C1)c1ccccc1-2` (stereo unspecified), the growth is 64.2%.

`COc1cccc2c1C(=O)c1c(O)c3c(c(O)c1C2=O)C[C@@](O)(C(=O)COC(=O)c1cccnc1)C[C@@H]3OC1CC(N)C(O)C(C)O1` (stereo partly specified): the growth is -26.3% (active).

With `O=C(CCl)N1c2ccccc2Sc2ccc3ccccc3c21`, the growth is -78.3% (active).

Turning to `CCOc1nc(-c2ccccc2)cc2c(O)c(C(=O)NC(C)C)[nH]c(=O)c12`, the growth was 58.2%.

With `CN1/C(=C\C(I)C(I)C2=[N+](C)c3ccccc3C2(C)C)C(C)(C)c2ccccc21` (stereo unspecified), the growth is -25.7% (active).

Consider `COc1ccc(-c2csc(NC(=O)CO[N+](=O)[O-])n2)cc1`, for which the growth is 118%.

As for `CCCCc1ccc(NC(=O)N(CCCl)N=O)cc1`, the growth was 105%.

Consider `CCCCOCCOCCOCc1cc2c(cc1Br)OCO2`, for which the growth was 85%.

As for `Nc1nc2c(ncn2C2OC3COP(=O)(O)OC4C(COP(=O)(O)OC2C3O)OC(n2cnc3c(N)ncnc32)C4O)c(=O)[nH]1` (stereo unspecified), the growth was 109%.

As to `O=[N+]([O-])c1ccc(-c2nc(-c3ccccc3)c(-c3ccccc3)n2-c2ccccc2)cc1`, the growth was -12.6% (active).

With `O=C1CC[C@@H](C(=O)N[C@H]2CSSC[C@@H](C(=O)N/C=C/c3ccc(O)cc3)NC(=O)[C@H](Cc3ccccc3)NC(=O)[C@@H]3CCCN3C(=O)[C@@H]3CCCN3C2=O)N1`, the growth was 99.2%.

As for `CCCCCc1cc[n+](CC(=O)c2ccc(Cl)cc2)cc1`, the growth was 78%.

For the compound `CC(C)CCN(CCCNc1c2c(nc3cc(Cl)ccc13)CCCC2)CCC(C)C`, the growth is 12.3%.

Turning to `FC(F)(F)c1ccc(-c2ncc(-c3ccc(C(F)(F)F)cc3)c(NCc3cc(C(F)(F)F)cc(C(F)(F)F)c3)n2)cc1`, the growth is -6.55% (active).

`CC(=O)CS(C)(=O)=O`: the growth was 98.5%.

In the case of `COc1ccc(-c2csc(-c3cc(Cl)cc(Cl)c3Cl)n2)cc1`, the growth is 85.8%.

Regarding `Cc1nnc2c3nnc(-c4ccc(Cl)cc4)n3c3ccccc3n12`, the growth was 79.5%.

`O=C(C=P(c1ccccc1)(c1ccccc1)c1ccccc1)c1ccc(Br)cc1`: the growth is 67.1%.

Regarding `COc1cc(C2=Nc3c/c(=C\c4c(O)[nH]c5ccc(Cl)cc45)ccc3=N2)cc(OC)c1OC`, the growth is -61.5% (active).

In the case of `NC(=O)c1ccc(Br)o1`, the growth was 114%.

`C(=C\c1nc2ccccc2s1)/c1ccc(N2CCOCC2)s1`: the growth is 93%.

For the compound `COc1ccc(-c2nnc(N3CCN(C(=O)CN4CCN(c5ccc(Cl)cc5)CC4)CC3)nc2-c2ccc(OC)cc2)cc1`, the growth is 80.3%.

Turning to `Cc1ccc(C2C=C(c3ccc(Cl)cc3)N=C3SC=CN32)c(Br)c1` (stereo unspecified), the growth was 80.6%.

On to `N#CCC1CCCC1`, for which the growth was 80%.

`FC(F)(F)c1ccc(-c2cnc(Cl)nc2NC2CCCCCC2)cc1`: the growth is -28.4% (active).

Turning to `Oc1ccccc1-c1nnc(Cn2c(Cc3cccc4ccccc34)nc3ccccc32)o1`, the growth was 78.3%.

For the compound `CCOC(=O)c1cc2c(n1Cc1cc(OC)cc(OC)c1)-c1oncc1CC2`, the growth is 80%.

Consider `COc1ccc(-c2nnc(SC/C(=N\O)c3ccccc3)o2)cc1`, for which the growth is 98.4%.

`CCOCC[P+](c1ccccc1)(c1ccccc1)c1ccccc1`: the growth was -6.22% (active).

Consider `CCN(CC)CC(O)CNc1ccnc2cc(Cl)c(Cl)cc12` (stereo unspecified), for which the growth is 53.4%.

In the case of `COc1cccc(C(=O)NNc2nc(N3CCN(C4CCCCC4)CC3)nc(N3CCN(C(c4ccccc4)c4ccccc4)CC3)n2)c1`, the growth is 45.5%.

As to `COc1ccc(CCc2nc3cc(-c4c(C)noc4C)ccc3n2CCN2CCOCC2)cc1`, the growth was -7.34% (active).

`Nc1ccc(C2=CC(c3ccc(Cl)cc3)N3C=CSC3=N2)cc1` (stereo unspecified): the growth is -22.7% (active).

On to `CN(C)Cc1cccs1`, for which the growth was 97.2%.

The values above are taken from PubChem BioAssay (NCI).
